How the values were obtained:
Experiment in all cases: DAPPL (digital affinity profiling via proximity ligation, sequencing); 10 mM Tris-HCl pH 7.5, 50 mM NaCl, 1 mM DTT, 4% glycerol, room temperature, 30 min; GST-TFs on glutathione beads, 16-mer random dsDNA library, 0.1% formaldehyde crosslink after washing; high values mean tight binding
FLI1 = target: T1, FLI1 (Homo sapiens, UniProt Q01543 1-452); conditions: protein: recombinant; tags: N-terminal GST; dsDNA, one strand shown
T1 sequence: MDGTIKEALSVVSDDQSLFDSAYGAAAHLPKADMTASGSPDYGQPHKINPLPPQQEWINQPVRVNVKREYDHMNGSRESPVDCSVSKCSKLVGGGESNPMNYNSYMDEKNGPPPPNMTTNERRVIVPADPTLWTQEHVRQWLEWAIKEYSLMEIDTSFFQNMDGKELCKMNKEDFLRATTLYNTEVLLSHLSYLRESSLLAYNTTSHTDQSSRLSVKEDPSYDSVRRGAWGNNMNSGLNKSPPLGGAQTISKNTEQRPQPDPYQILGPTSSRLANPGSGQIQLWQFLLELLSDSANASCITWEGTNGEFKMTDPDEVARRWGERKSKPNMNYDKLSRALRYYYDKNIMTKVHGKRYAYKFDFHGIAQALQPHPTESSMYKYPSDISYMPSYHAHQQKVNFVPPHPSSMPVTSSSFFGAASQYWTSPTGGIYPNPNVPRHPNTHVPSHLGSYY
Procedure, shortened: (§1)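 The binding signal reported is, for every hexamer, its read frequency for a factor over its read frequency for the tag-only sample. Reads came from pools of yeast-expressed, GST-fused human transcription factors on glutathione beads, barcoded with DNA and mixed with that sample, which were incubated with 200 nmole of a random double-stranded 16-mer DNA library in Tris/NaCl/DTT/glycerol buffer at room temperature for 30 min. After washing, the pools were crosslinked with 0.1% formaldehyde, proximity-ligated with BsaI/T4 ligase for 1 h at 37 °C, PCR-amplified and sequenced on an Illumina NextSeq500.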

ELK1 = target: T2, ELK1 (Homo sapiens, UniProt P19419 1-428); conditions: protein: recombinant; tags: N-terminal GST; dsDNA, one strand shown
T2 sequence: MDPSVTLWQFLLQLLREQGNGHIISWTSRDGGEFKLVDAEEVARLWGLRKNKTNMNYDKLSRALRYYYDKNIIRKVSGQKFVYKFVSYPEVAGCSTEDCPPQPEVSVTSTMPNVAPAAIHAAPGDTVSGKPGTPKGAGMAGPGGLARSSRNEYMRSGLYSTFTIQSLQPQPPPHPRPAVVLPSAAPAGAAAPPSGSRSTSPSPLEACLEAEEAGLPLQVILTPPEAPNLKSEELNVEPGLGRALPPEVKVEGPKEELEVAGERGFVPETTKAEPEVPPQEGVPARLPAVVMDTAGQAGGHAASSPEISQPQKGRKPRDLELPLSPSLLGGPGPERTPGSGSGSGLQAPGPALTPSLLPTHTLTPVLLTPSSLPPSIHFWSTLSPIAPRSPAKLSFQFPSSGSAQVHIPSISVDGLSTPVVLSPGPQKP
Procedure, shortened: as §1

GABPA = target: T3, GABPA (Homo sapiens, UniProt Q06546 1-454); conditions: protein: recombinant; tags: N-terminal GST; dsDNA, one strand shown
T3 sequence: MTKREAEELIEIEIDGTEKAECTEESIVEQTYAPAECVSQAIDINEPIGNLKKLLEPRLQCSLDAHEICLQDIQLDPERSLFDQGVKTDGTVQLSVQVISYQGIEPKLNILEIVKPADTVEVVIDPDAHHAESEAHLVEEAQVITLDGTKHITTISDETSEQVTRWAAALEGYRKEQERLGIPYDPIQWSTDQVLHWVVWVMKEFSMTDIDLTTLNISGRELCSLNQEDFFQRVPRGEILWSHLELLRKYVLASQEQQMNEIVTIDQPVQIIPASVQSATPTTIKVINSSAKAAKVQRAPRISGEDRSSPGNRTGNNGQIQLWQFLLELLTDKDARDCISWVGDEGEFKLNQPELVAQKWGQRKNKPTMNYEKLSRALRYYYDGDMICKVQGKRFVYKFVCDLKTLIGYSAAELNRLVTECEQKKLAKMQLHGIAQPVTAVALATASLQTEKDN
Procedure, shortened: as §1

ERG = target: T4, ERG (Homo sapiens, UniProt P11308 1-479); conditions: protein: recombinant; tags: N-terminal GST; dsDNA, one strand shown
T4 sequence: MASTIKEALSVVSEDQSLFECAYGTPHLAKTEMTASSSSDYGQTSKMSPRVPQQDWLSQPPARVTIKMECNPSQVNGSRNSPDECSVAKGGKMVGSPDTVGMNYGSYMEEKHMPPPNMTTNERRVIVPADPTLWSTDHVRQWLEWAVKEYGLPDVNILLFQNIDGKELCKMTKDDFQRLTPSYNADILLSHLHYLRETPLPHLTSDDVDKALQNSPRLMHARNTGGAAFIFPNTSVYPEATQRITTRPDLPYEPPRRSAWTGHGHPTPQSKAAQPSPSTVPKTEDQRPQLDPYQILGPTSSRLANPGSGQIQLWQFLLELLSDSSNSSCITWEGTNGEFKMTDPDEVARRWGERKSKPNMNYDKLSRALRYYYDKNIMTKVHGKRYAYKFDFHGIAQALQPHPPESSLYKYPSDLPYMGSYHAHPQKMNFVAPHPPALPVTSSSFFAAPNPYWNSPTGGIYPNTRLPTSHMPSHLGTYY
Procedure, shortened: as §1

ELF1 = ELF1 (Homo sapiens, UniProt P32519 1-619); conditions: protein: recombinant; tags: N-terminal GST; dsDNA, one strand shown
Sequence of ELF1 (P32519 whole entry): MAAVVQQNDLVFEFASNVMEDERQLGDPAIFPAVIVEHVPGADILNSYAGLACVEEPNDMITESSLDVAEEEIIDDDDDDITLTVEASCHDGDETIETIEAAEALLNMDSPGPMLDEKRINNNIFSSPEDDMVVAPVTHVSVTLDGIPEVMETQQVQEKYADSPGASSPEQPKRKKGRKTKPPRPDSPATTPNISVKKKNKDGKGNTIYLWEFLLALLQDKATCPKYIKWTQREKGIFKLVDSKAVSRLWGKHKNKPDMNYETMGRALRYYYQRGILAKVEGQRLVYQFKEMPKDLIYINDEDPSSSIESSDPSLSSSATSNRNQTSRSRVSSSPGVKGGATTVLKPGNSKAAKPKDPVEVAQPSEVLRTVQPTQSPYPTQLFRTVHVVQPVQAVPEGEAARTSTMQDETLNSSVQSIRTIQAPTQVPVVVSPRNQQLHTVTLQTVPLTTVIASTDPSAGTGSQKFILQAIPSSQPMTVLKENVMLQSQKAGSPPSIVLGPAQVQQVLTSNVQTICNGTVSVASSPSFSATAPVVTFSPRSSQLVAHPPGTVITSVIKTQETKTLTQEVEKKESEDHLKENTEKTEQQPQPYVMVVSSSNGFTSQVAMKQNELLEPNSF
Procedure, shortened: as §1

EHF = target: T5, EHF (Homo sapiens, UniProt Q9NZC4 1-300); conditions: protein: recombinant; tags: N-terminal GST; dsDNA, one strand shown
T5 sequence: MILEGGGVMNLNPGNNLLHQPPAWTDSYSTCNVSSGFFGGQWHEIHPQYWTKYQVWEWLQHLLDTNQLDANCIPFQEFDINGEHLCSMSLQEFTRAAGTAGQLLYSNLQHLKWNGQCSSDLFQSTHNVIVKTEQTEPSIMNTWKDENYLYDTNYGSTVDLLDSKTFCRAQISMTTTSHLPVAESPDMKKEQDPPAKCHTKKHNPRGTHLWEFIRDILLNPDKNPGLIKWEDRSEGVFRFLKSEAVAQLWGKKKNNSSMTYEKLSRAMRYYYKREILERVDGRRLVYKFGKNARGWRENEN
Procedure, shortened: as §1

SPI1 = SPI1 (Homo sapiens, UniProt P17947 1-270); conditions: protein: recombinant; tags: N-terminal GST; dsDNA, one strand shown
Procedure, shortened: as §1

SPIB = SPIB (Homo sapiens, UniProt Q01892 1-262); conditions: protein: recombinant; tags: N-terminal GST; dsDNA, one strand shown
Sequence of SPIB (Q01892 whole entry): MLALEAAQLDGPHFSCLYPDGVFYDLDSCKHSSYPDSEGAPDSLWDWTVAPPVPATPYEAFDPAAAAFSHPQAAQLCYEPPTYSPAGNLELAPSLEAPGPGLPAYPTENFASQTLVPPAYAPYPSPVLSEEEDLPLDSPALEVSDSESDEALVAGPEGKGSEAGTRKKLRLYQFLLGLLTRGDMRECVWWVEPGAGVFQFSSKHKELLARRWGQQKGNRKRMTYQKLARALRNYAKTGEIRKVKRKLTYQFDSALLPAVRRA
Procedure, shortened: as §1

ELK3 = target: T6, ELK3 (Homo sapiens, UniProt P41970 1-407); conditions: protein: recombinant; tags: N-terminal GST; dsDNA, one strand shown
T6 sequence: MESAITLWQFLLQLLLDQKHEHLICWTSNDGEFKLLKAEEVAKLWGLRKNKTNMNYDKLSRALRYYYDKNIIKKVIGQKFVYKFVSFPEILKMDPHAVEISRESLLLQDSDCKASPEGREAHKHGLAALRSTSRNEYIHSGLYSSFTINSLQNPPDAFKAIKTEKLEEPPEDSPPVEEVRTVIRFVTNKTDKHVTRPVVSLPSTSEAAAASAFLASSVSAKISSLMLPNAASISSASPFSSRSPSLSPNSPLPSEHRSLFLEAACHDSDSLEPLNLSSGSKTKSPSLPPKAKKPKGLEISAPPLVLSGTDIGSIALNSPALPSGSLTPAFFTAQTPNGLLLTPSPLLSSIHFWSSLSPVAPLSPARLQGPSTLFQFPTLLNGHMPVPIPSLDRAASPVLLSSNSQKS
Procedure, shortened: as §1

FEV = target: T7, FEV (Homo sapiens, UniProt Q99581 1-238); conditions: protein: recombinant; tags: N-terminal GST; dsDNA, one strand shown
T7 sequence: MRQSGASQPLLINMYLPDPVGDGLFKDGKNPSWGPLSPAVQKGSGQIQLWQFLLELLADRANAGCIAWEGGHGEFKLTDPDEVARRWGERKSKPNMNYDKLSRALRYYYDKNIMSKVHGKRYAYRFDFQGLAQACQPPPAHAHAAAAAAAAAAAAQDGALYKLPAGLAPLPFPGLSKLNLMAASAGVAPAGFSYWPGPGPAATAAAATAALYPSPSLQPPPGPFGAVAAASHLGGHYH
Procedure, shortened: as §1

ETV5 = ETV5 (Homo sapiens, UniProt P41161 1-510); conditions: protein: recombinant; tags: N-terminal GST; dsDNA, one strand shown
Sequence of ETV5 (P41161 whole entry): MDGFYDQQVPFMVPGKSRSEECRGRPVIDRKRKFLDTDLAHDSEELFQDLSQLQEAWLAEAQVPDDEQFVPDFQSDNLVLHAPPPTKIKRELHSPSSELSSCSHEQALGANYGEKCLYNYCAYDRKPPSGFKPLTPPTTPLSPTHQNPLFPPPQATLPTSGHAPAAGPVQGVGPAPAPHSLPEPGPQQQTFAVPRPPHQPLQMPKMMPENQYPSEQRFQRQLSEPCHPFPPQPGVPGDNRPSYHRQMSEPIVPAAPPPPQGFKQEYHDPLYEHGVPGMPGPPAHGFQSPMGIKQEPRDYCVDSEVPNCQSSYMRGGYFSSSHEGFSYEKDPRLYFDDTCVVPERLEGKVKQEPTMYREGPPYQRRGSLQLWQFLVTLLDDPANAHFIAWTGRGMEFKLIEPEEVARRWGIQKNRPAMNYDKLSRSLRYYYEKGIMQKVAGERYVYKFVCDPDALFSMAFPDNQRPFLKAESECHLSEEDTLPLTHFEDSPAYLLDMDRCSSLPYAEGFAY
Procedure, shortened: as §1

HSF1 = HSF1 (Homo sapiens, UniProt Q00613 1-529); conditions: protein: recombinant; tags: N-terminal GST; chain copies: 3; dsDNA, one strand shown
Sequence of HSF1 (Q00613 whole entry): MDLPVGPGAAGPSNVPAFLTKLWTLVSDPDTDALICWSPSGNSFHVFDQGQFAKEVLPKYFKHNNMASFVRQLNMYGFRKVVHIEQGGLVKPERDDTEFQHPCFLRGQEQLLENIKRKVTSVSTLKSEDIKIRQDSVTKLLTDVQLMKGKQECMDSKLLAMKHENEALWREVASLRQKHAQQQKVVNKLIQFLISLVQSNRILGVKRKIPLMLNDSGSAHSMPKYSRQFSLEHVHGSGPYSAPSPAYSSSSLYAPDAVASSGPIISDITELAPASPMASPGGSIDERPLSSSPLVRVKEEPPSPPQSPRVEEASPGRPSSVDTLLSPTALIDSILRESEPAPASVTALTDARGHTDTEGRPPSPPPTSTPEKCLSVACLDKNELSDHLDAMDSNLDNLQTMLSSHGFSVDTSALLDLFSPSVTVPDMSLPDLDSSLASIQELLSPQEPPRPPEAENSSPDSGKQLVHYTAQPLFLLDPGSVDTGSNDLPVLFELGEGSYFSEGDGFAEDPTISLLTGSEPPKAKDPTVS
Procedure, shortened: as §1

SPIC = target: T8, SPIC (Homo sapiens, UniProt Q8N5J4 1-248); conditions: protein: recombinant; tags: N-terminal GST; dsDNA, one strand shown
T8 sequence: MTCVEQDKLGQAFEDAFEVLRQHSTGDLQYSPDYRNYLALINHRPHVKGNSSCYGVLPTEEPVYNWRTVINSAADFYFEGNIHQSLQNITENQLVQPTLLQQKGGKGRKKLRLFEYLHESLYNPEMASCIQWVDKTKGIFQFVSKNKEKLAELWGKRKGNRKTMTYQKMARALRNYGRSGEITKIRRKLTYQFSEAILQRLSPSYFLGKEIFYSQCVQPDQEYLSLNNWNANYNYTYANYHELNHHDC
Procedure, shortened: as §1

ELF4 = ELF4 (Homo sapiens, UniProt Q99607 1-663); conditions: protein: recombinant; tags: N-terminal GST; dsDNA, one strand shown
Sequence of ELF4 (Q99607 whole entry): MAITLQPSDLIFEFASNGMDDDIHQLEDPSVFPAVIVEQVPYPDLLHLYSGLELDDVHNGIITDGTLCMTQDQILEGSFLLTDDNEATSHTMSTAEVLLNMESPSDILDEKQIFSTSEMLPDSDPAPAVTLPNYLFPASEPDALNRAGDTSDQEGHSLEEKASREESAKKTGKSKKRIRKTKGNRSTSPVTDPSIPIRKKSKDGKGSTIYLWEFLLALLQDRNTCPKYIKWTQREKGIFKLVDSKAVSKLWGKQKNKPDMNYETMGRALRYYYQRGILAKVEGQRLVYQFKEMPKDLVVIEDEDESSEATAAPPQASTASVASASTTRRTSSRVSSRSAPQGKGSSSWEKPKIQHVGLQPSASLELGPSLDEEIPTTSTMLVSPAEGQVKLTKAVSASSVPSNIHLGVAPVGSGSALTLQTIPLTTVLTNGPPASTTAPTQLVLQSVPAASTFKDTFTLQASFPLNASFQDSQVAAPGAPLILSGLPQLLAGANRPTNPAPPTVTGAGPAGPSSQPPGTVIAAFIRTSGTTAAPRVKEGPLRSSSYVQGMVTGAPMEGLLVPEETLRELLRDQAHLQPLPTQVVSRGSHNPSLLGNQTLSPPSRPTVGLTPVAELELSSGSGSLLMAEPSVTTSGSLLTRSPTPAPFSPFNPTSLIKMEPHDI
Procedure, shortened: as §1

ELK4 = target: T9, ELK4 (Homo sapiens, UniProt P28324-2 1-405); conditions: protein: recombinant; tags: N-terminal GST; dsDNA, one strand shown
T9 sequence: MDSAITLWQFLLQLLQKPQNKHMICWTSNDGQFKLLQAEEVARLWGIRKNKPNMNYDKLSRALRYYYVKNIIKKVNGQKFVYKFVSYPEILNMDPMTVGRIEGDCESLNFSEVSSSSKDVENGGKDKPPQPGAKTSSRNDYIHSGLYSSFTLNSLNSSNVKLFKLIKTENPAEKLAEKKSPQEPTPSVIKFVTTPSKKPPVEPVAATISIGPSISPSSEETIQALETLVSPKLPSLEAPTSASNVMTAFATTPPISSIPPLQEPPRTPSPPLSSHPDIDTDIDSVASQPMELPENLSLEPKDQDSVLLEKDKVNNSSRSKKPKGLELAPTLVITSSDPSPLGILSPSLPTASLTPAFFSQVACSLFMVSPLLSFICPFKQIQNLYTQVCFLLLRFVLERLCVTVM
Procedure, shortened: as §1

ETV2 = target: T10, ETV2 (Homo sapiens, UniProt O00321 1-342); conditions: protein: recombinant; tags: N-terminal GST; dsDNA, one strand shown
T10 sequence: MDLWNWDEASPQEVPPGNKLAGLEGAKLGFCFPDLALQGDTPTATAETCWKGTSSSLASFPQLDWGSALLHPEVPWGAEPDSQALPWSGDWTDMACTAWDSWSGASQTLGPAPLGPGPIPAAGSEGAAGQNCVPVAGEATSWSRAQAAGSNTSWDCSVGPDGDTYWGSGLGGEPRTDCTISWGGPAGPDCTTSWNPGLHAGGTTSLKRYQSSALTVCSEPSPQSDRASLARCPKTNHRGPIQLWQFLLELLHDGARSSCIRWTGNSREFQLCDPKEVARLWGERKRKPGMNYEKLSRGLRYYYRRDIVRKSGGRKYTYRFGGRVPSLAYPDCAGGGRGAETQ
Procedure, shortened: as §1

ELF3 = target: T11, ELF3 (Homo sapiens, UniProt P78545 1-371); conditions: protein: recombinant; tags: N-terminal GST; dsDNA, one strand shown
T11 sequence: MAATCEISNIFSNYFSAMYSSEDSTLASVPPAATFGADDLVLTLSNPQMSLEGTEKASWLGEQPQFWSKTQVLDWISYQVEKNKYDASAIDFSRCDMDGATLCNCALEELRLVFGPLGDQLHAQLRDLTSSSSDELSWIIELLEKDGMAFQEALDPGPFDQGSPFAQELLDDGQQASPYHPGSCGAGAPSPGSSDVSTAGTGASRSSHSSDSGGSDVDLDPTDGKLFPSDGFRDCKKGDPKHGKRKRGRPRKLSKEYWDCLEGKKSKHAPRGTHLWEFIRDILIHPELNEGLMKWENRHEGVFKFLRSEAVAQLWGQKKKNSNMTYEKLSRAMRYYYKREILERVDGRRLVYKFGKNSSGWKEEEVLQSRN
Procedure, shortened: as §1

ETV1 = ETV1 (Homo sapiens, UniProt P50549 1-477); conditions: protein: recombinant; tags: N-terminal GST; dsDNA, one strand shown
Sequence of ETV1 (P50549 whole entry): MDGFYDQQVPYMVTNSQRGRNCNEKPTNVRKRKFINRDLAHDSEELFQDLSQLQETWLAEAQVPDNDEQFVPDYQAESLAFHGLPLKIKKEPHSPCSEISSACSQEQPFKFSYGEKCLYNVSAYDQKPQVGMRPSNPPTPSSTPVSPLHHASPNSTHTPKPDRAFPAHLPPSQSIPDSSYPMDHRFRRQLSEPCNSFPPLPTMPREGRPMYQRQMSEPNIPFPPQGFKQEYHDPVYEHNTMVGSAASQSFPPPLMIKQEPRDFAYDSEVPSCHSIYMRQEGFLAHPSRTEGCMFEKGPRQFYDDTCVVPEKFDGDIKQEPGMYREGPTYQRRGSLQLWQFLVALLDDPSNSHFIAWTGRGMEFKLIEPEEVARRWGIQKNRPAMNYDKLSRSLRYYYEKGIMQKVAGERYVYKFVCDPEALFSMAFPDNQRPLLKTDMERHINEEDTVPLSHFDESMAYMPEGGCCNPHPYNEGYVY
Procedure, shortened: as §1

With AGGAAA the binding signal (FLI1) was 1.32 fold enrichment (6-mer frequency, TF over GST control), the binding signal (ELK1) was 1.28 fold enrichment (6-mer frequency, TF over GST control) and the binding signal (GABPA) was 1.31 fold enrichment (6-mer frequency, TF over GST control). For the same sequence, the binding signal (ERG) was 1.62 fold enrichment (6-mer frequency, TF over GST control), the binding signal (ELF1) was 1.27 fold enrichment (6-mer frequency, TF over GST control) and the binding signal (EHF) was 1.63 fold enrichment (6-mer frequency, TF over GST control). For the same sequence, the binding signal (SPI1) was 1.43 fold enrichment (6-mer frequency, TF over GST control), the binding signal (SPIB) was 1.49 fold enrichment (6-mer frequency, TF over GST control) and the binding signal (ELK3) was 1.34 fold enrichment (6-mer frequency, TF over GST control). For the same sequence, the binding signal (FEV) was 1.5 fold enrichment (6-mer frequency, TF over GST control), the binding signal (ETV5) was 1.52 fold enrichment (6-mer frequency, TF over GST control) and the binding signal (HSF1) was 1.15 fold enrichment (6-mer frequency, TF over GST control). The binding signal (SPIC) was 1.42 fold enrichment (6-mer frequency, TF over GST control), the binding signal (ELF4) was 1.35 fold enrichment (6-mer frequency, TF over GST control) and the binding signal (ELK4) was 1.2 fold enrichment (6-mer frequency, TF over GST control). The binding signal (ETV2) was 1.41 fold enrichment (6-mer frequency, TF over GST control), the binding signal (ELF3) was 1.72 fold enrichment (6-mer frequency, TF over GST control) and the binding signal (ETV1) was 1.46 fold enrichment (6-mer frequency, TF over GST control).

Source: paper PMC7862700, “An all-to-all approach to the identification of sequence-specific readers for epigenetic DNA modifications on cytosine”
